The whole screen tested about 5,500 compounds, of which about 2,000 (36%) were called active. Inconclusive results (about 18%) are left out. Rule as the data show it: active = normalized growth mostly below about 0.91 (no sharp cut-off); inconclusive = no clear call, values can overlap the other calls; inactive = mostly above about 0.92. The list shows a part of the results.
Experiment: chemical genetic growth profiling, strain panel (AID 1159580);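 also: tested at 20 µM; growth read once vehicle control cultures reached saturation at 30 °C; 1 = growth at the plate median or of vehicle wells; lower values mean less growth of the strain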
Settings: growth OD

Measured: normalized growth

CCCCOc1cc(C(=O)NCCN(CC)CC)c2ccccc2n1
inactive: S. cerevisiae deletion strains, locus YJR075W, strain HOC1, hits give low values 0.999 | S. cerevisiae deletion strains, locus YKL009W, strain mrt4, hits give low values 1 | S. cerevisiae deletion strains, locus YKL068W, hits give low values 0.994 | S. cerevisiae deletion strains, locus YKL085W, strain MDH1 (second series), hits give low values 0.989 | S. cerevisiae deletion strains, locus YKL085W, strain MDH1, hits give low values 0.989 | S. cerevisiae deletion strains, locus YKL160W, strain elf1, hits give low values 0.964 | S. cerevisiae deletion strains, locus YKR001C, strain vps1, hits give low values 1.01 | S. cerevisiae deletion strains, locus YKR026C, strain gcn3, hits give low values 0.962 | S. cerevisiae deletion strains, locus YKR091W, strain srl3, hits give low values 0.973 | S. cerevisiae deletion strains, locus YLL001W, strain dnm1, hits give low values 0.939 | S. cerevisiae deletion strains, locus YLL026W, hits give low values 0.981 | S. cerevisiae deletion strains, locus YLL041C, strain sdh2, hits give low values 0.956 | S. cerevisiae deletion strains, locus YLR027C, strain aat2, hits give low values 0.97 | S. cerevisiae deletion strains, locus YLR039C, strain RIC1, hits give low values 1.13 | S. cerevisiae deletion strains, locus YLR058C, strain SHM2, hits give low values 1.01 | S. cerevisiae deletion strains, locus YLR102C, strain apc9, hits give low values 0.99 | S. cerevisiae deletion strains, locus YLR113W, strain HOG1, hits give low values 1.02 | S. cerevisiae deletion strains, locus YLR221C, strain rsa3, hits give low values 1.02 | S. cerevisiae deletion strains, locus YLR258W, strain gsy2, hits give low values 1 | S. cerevisiae deletion strains, locus YLR262C, strain YPT6 (second series), hits give low values 0.956 | S. cerevisiae deletion strains, locus YLR262C, strain YPT6, hits give low values 1.14 | S. cerevisiae deletion strains, locus YLR268W, strain sec22, hits give low values 1 | S. cerevisiae deletion strains, locus YLR320W, strain mms22, hits give low values 1.02 | S. cerevisiae deletion strains, locus YLR330W, strain CHS5, hits give low values 1.01 | S. cerevisiae deletion strains, locus YLR342W, strain FKS1 (second series), hits give low values 1.02 | S. cerevisiae deletion strains, locus YLR342W, strain FKS1, hits give low values 0.957 | S. cerevisiae deletion strains, locus YLR357W, strain rsc2, hits give low values 0.94 | S. cerevisiae deletion strains, locus YLR370C, strain arc18, hits give low values 0.971 | S. cerevisiae deletion strains, locus YLR371W, strain rom2, hits give low values 0.99 | S. cerevisiae deletion strains, locus YLR384C, strain iki3, hits give low values 0.959 | S. cerevisiae deletion strains, locus YLR418C, strain cdc73, hits give low values 0.984 | S. cerevisiae deletion strains, locus YML016C, strain PPZ1, hits give low values 1.01 | S. cerevisiae deletion strains, locus YML032C, strain rad52, hits give low values 0.989 | S. cerevisiae deletion strains, locus YML120C, strain ndi1, hits give low values 0.969 | S. cerevisiae deletion strains, locus YML124C, strain tub3, hits give low values 0.994 | S. cerevisiae deletion strains, locus YMR058W, strain fet3, hits give low values 0.968 | S. cerevisiae deletion strains, locus YMR078C, strain ctf18, hits give low values 0.991 | S. cerevisiae deletion strains, locus YMR125W, strain sto1, hits give low values 0.931 | S. cerevisiae deletion strains, locus YMR129W, hits give low values 0.982 | S. cerevisiae deletion strains, locus YMR205C, strain PFK2, hits give low values 0.972 | S. cerevisiae deletion strains, locus YMR223W, strain ubp8, hits give low values 0.987 | S. cerevisiae deletion strains, locus YMR231W, strain pep5, hits give low values 0.96 | S. cerevisiae deletion strains, locus YMR263W, strain SAP30, hits give low values 1 | S. cerevisiae deletion strains, locus YMR307W, strain GAS1, hits give low values 1.1 | S. cerevisiae deletion strains, locus YNL067W, strain RPL9B, hits give low values 0.995 | S. cerevisiae deletion strains, locus YNL071W, strain lat1, hits give low values 0.985 | S. cerevisiae deletion strains, locus YNL128W, strain TEP1, hits give low values 1 | S. cerevisiae deletion strains, locus YNL153C, strain GIM3, hits give low values 0.994 | S. cerevisiae deletion strains, locus YNL183C, strain NPR1, hits give low values 0.975 | S. cerevisiae deletion strains, locus YNL209W, strain ssb2, hits give low values 0.985 | S. cerevisiae deletion strains, locus YNL233W, strain BNI4, hits give low values 0.997 | S. cerevisiae deletion strains, locus YNL248C, strain rpa49, hits give low values 0.979 | S. cerevisiae deletion strains, locus YNL250W, strain rad50, hits give low values 0.996 | S. cerevisiae deletion strains, locus YNL271C, strain bni1, hits give low values 0.991 | S. cerevisiae deletion strains, locus YNL298W, strain CLA4, hits give low values 0.998 | S. cerevisiae deletion strains, locus YNL307C, strain MCK1, hits give low values 0.984 | S. cerevisiae deletion strains, locus YNL322C, strain KRE1 (second series), hits give low values 0.951 | S. cerevisiae deletion strains, locus YNL322C, strain KRE1, hits give low values 1 | S. cerevisiae deletion strains, locus YNR049C, strain mso1, hits give low values 0.967 | S. cerevisiae deletion strains, locus YNR052C, strain pop2, hits give low values 0.985 | S. cerevisiae deletion strains, locus YOL012C, strain htz1 0.896 | S. cerevisiae deletion strains, locus YOL147C, strain pex11, hits give low values 0.998 | S. cerevisiae deletion strains, locus YOR001W, strain rrp6, hits give low values 0.935 | S. cerevisiae deletion strains, locus YOR061W, strain CKA2, hits give low values 1.01 | S. cerevisiae deletion strains, locus YOR069W, strain VPS5, hits give low values 1 | S. cerevisiae deletion strains, locus YOR070C, strain gyp1, hits give low values 0.991 | S. cerevisiae deletion strains, locus YOR080W, strain dia2, hits give low values 0.962 | S. cerevisiae deletion strains, locus YOR083W, strain WHI5, hits give low values 0.967 | S. cerevisiae deletion strains, locus YOR106W, strain vam3, hits give low values 0.966 | S. cerevisiae deletion strains, locus YOR136W, strain idh2, hits give low values 0.998 | S. cerevisiae deletion strains, locus YOR144C, strain elg1, hits give low values 0.992 | S. cerevisiae deletion strains, locus YOR184W, strain ser1, hits give low values 0.995 | S. cerevisiae deletion strains, locus YOR231W, strain MKK1, hits give low values 1.03 | S. cerevisiae deletion strains, locus YOR265W, strain rbl2, hits give low values 0.976 | S. cerevisiae deletion strains, locus YOR270C, strain vph1, hits give low values 0.933 | S. cerevisiae deletion strains, locus YOR290C, strain snf2, hits give low values 0.977 | S. cerevisiae deletion strains, locus YOR316C, strain cot1, hits give low values 0.996 | S. cerevisiae deletion strains, locus YPL051W, strain arl3, hits give low values 0.989 | S. cerevisiae deletion strains, locus YPL055C, strain LGE1, hits give low values 1.02 | S. cerevisiae deletion strains, locus YPL078C, strain atp4, hits give low values 0.936 | S. cerevisiae deletion strains, locus YPL106C, strain sse1, hits give low values 0.921 | S. cerevisiae deletion strains, locus YPL240C, strain hsp82, hits give low values 0.962 | S. cerevisiae deletion strains, locus YPL256C, strain CLN2, hits give low values 1.01 | S. cerevisiae deletion strains, locus YPR119W, strain clb2, hits give low values 0.994 | S. cerevisiae deletion strains, locus YPR141C, strain kar3, hits give low values 1 | S. cerevisiae deletion strains, locus YPR163C, strain tif3, hits give low values 1 | S. cerevisiae deletion strains, locus YPR167C, strain met16, hits give low values 0.986 | S. cerevisiae deletion strains, strain wtn01, hits give low values 1.02 | S. cerevisiae strains, strain wild type, hits give low values 1
